# From ChEMBL document CHEMBL5606458, “ASAP - ZIKV NS2B-NS3 protease fluorescence single point” (2024)
# The campaign covered roughly 2,700 compounds. About 160 (5.9%) showed an effect of 50% or more. For the sample, strong results were picked, then their nearest neighbours and some compounds at random.
# Molecular target: Nonstructural protein 3 (Zika virus) (UniProt A0A024AXB9)
# Sequence (A0A024AXB9 as listed by the source): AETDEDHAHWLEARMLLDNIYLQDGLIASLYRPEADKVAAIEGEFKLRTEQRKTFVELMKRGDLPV
smiles,measurement,setting,value
O=C(NC[C@H]1CCOC1)c1cc(Cl)ccc1NS(=O)(=O)c1ccc(Oc2ccccc2Cl)cc1,inhibition,"PRVABC59, Concentration 49.5 uM, Number of replicates 2.0, Standard deviation 4.1620208465884945 %",16.4%
same,inhibition,"PRVABC59, Concentration 99.01 uM, Number of replicates 2.0, Standard deviation 1.5720504754733005 %",31.6%
same,inhibition,"PRVABC59, Concentration 198.0 uM, Number of replicates 2.0, Standard deviation 3.020626194849933 %",23.3%
O=C(c1cc(Cl)ccc1NS(=O)(=O)c1ccc(Oc2ccccc2Cl)cc1)N1CC[C@H](CO)C1,inhibition,"PRVABC59, Concentration 49.5 uM, Number of replicates 2.0, Standard deviation 0.6366783858004793 %",4.61%
same,inhibition,"PRVABC59, Concentration 99.01 uM, Number of replicates 2.0, Standard deviation 1.3685297503351668 %",11.5%
same,inhibition,"PRVABC59, Concentration 198.0 uM, Number of replicates 2.0, Standard deviation 0.3954655654516591 %",72.9%
O=C(c1cc(Cl)ccc1NS(=O)(=O)c1ccc(Oc2ccccc2Cl)cc1)N1CCC[C@@H]1CO,inhibition,"PRVABC59, Concentration 49.5 uM, Number of replicates 2.0, Standard deviation 0.644882859919004 %",6.57%
same,inhibition,"PRVABC59, Concentration 99.01 uM, Number of replicates 2.0, Standard deviation 0.07876403049715877 %",37.2%
same,inhibition,"PRVABC59, Concentration 198.0 uM, Number of replicates 2.0, Standard deviation 0.031176529605690447 %",69.4%
C[C@H]1COCCN1C(=O)c1cc(Cl)ccc1NS(=O)(=O)c1ccc(Oc2ccccc2Cl)cc1,inhibition,"PRVABC59, Concentration 49.5 uM, Number of replicates 2.0, Standard deviation 0.03588483834653944 %",17%
same,inhibition,"PRVABC59, Concentration 99.01 uM, Number of replicates 2.0, Standard deviation 0.6631068200403265 %",40.8%
same,inhibition,"PRVABC59, Concentration 198.0 uM, Number of replicates 2.0, Standard deviation 0.09361590556282165 %",58.7%
Cc1cnccc1NC(=O)c1cccn(CC2CCNCC2)c1=O,inhibition,"PRVABC59, Concentration 49.5 uM, Number of replicates 2.0, Standard deviation 3.2606712103202136 %",0.531%
same,inhibition,"PRVABC59, Concentration 99.01 uM, Number of replicates 2.0, Standard deviation 2.3019517896210857 %",3.91%
same,inhibition,"PRVABC59, Concentration 198.0 uM, Number of replicates 2.0, Standard deviation 2.0430462280295743 %",7.25%
c1ccc2c([C@H]3CCN(CC[C@H]4CCCOC4)C3)c[nH]c2c1,inhibition,"PRVABC59, Concentration 49.5 uM, Number of replicates 2.0, Standard deviation 1.010318627219257 %",5.96%
same,inhibition,"PRVABC59, Concentration 99.01 uM, Number of replicates 2.0, Standard deviation 2.5976606536818863 %",9.61%
same,inhibition,"PRVABC59, Concentration 198.0 uM, Number of replicates 2.0, Standard deviation 2.1960692966802595 %",20.4%
CCn1ccnc(N2CC[C@H](c3ccn[nH]3)C2)c1=O,inhibition,"PRVABC59, Concentration 49.5 uM, Number of replicates 2.0, Standard deviation 1.2586397664505307 %",6.21%
same,inhibition,"PRVABC59, Concentration 99.01 uM, Number of replicates 2.0, Standard deviation 2.3660377586558408 %",15.1%
same,inhibition,"PRVABC59, Concentration 198.0 uM, Number of replicates 2.0, Standard deviation 2.03279173119948 %",28.1%
NCc1cccc(CNC(=O)[C@@H](NC(=O)OCc2ccccc2)c2ccc(OCc3ccccc3)cc2)c1,inhibition,"PRVABC59, Concentration 49.5 uM, Number of replicates 2.0, Standard deviation 0.160775728553173 %",99.2%
same,inhibition,"PRVABC59, Concentration 99.01 uM, Number of replicates 2.0, Standard deviation 0.12446874737194843 %",99%
same,inhibition,"PRVABC59, Concentration 198.0 uM, Number of replicates 2.0, Standard deviation 0.3293253590204834 %",98.1%
NCc1cccc(NC(=O)[C@@H](NC(=O)OCc2ccccc2)c2ccc(F)c(F)c2)c1,inhibition,"PRVABC59, Concentration 49.5 uM, Number of replicates 2.0, Standard deviation 0.33969955290034887 %",-2.45%
same,inhibition,"PRVABC59, Concentration 99.01 uM, Number of replicates 2.0, Standard deviation 0.8168349211729018 %",6.3%
same,inhibition,"PRVABC59, Concentration 198.0 uM, Number of replicates 2.0, Standard deviation 1.2939689407463024 %",43.9%
NCc1cccc(NC(=O)[C@@H](NC(=O)OCc2ccccc2)c2ccc(F)cc2)c1,inhibition,"PRVABC59, Concentration 49.5 uM, Number of replicates 2.0, Standard deviation 0.5315909510099626 %",1.43%
same,inhibition,"PRVABC59, Concentration 99.01 uM, Number of replicates 2.0, Standard deviation 0.7442277023062145 %",8.36%
same,inhibition,"PRVABC59, Concentration 198.0 uM, Number of replicates 2.0, Standard deviation 0.5134389777058966 %",25.7%
CCCCCC(=O)N[C@H](C(=O)NCc1ccc(NC(=N)N)cc1)c1ccc(OCc2ccccc2)cc1,inhibition,"PRVABC59, Concentration 49.5 uM, Number of replicates 2.0, Standard deviation 4.889627391275408 %",4.26%
same,inhibition,"PRVABC59, Concentration 99.01 uM, Number of replicates 2.0, Standard deviation 2.962062980256652 %",19.3%
same,inhibition,"PRVABC59, Concentration 198.0 uM, Number of replicates 2.0, Standard deviation 2.9458988209157537 %",67.5%
C[C@@H](C(=O)Nc1cccc(CN)c1)c1ccc(OCc2ccccc2)cc1,inhibition,"PRVABC59, Concentration 49.5 uM, Number of replicates 2.0, Standard deviation 0.17467234529733644 %",-0.009%
same,inhibition,"PRVABC59, Concentration 99.01 uM, Number of replicates 2.0, Standard deviation 10.257482850017862 %",21.6%
same,inhibition,"PRVABC59, Concentration 198.0 uM, Number of replicates 2.0, Standard deviation 0.22285904793408415 %",62.2%
NCc1cccc(NC(=O)[C@@H](NC(=O)OCc2ccccc2)c2ccc(Br)cc2)c1,inhibition,"PRVABC59, Concentration 49.5 uM, Number of replicates 2.0, Standard deviation 0.867338983981324 %",10%
same,inhibition,"PRVABC59, Concentration 99.01 uM, Number of replicates 2.0, Standard deviation 0.4728161592371566 %",98.2%
same,inhibition,"PRVABC59, Concentration 198.0 uM, Number of replicates 2.0, Standard deviation 0.18671930544775084 %",97.9%
NCc1cccc(NC(=O)c2ccc(OCc3ccccc3)cc2)c1,inhibition,"PRVABC59, Concentration 49.5 uM, Number of replicates 2.0, Standard deviation 1.3665778981704908 %",1.2%
same,inhibition,"PRVABC59, Concentration 99.01 uM, Number of replicates 2.0, Standard deviation 3.6407499729049095 %",22.5%
same,inhibition,"PRVABC59, Concentration 198.0 uM, Number of replicates 2.0, Standard deviation 29.263434924261905 %",26.6%
NCc1cccc(NC(=O)Cc2ccc(OCc3ccccc3)cc2)c1,inhibition,"PRVABC59, Concentration 49.5 uM, Number of replicates 2.0, Standard deviation 0.6755896628980406 %",-0.82%
same,inhibition,"PRVABC59, Concentration 99.01 uM, Number of replicates 2.0, Standard deviation 0.4165875428765907 %",8.98%
same,inhibition,"PRVABC59, Concentration 198.0 uM, Number of replicates 2.0, Standard deviation 2.4964043674210097 %",40.9%
c1ccc2c([C@H]3CCN(CCC4CCOCC4)C3)c[nH]c2c1,inhibition,"PRVABC59, Concentration 49.5 uM, Number of replicates 2.0, Standard deviation 1.2406953242285323 %",12.1%
same,inhibition,"PRVABC59, Concentration 99.01 uM, Number of replicates 2.0, Standard deviation 0.23839741086829247 %",18.5%
same,inhibition,"PRVABC59, Concentration 198.0 uM, Number of replicates 2.0, Standard deviation 0.8459297336369422 %",27.9%
O=S(=O)(Nc1ccc(Oc2ccccc2Cl)cc1)c1c[nH]c2ccc(Cl)cc12,inhibition,"PRVABC59, Concentration 49.5 uM, Number of replicates 2.0, Standard deviation 1.8433959322838933 %",11%
same,inhibition,"PRVABC59, Concentration 99.01 uM, Number of replicates 2.0, Standard deviation 3.1252865977713378 %",14.3%
same,inhibition,"PRVABC59, Concentration 198.0 uM, Number of replicates 2.0, Standard deviation 3.9544884158217 %",39%
O=C1NCc2ccccc2C12CCN(Cc1cc3ccc(F)cc3[nH]1)CC2,inhibition,"PRVABC59, Concentration 49.5 uM, Number of replicates 2.0, Standard deviation 3.3747851513626115 %",6.9%
same,inhibition,"PRVABC59, Concentration 99.01 uM, Number of replicates 2.0, Standard deviation 2.4802388593809592 %",13.2%
same,inhibition,"PRVABC59, Concentration 198.0 uM, Number of replicates 2.0, Standard deviation 2.1357042200194405 %",18.5%
CCCCCC(=O)N[C@H](C(=O)NCc1ccc(N)nc1)c1ccc(OCc2ccccc2)cc1,inhibition,"PRVABC59, Concentration 49.5 uM, Number of replicates 2.0, Standard deviation 0.04494641077638166 %",-2.18%
same,inhibition,"PRVABC59, Concentration 99.01 uM, Number of replicates 2.0, Standard deviation 0.3023657059020049 %",1.76%
same,inhibition,"PRVABC59, Concentration 198.0 uM, Number of replicates 2.0, Standard deviation 0.018387068425059654 %",-1.18%
CCCCCC(=O)N[C@H](C(=O)N1CCC(CN)CC1)c1ccc(OCc2ccccc2)cc1,inhibition,"PRVABC59, Concentration 49.5 uM, Number of replicates 2.0, Standard deviation 1.1847944417619873 %",5.06%
same,inhibition,"PRVABC59, Concentration 99.01 uM, Number of replicates 2.0, Standard deviation 0.3935504126553241 %",10.8%
same,inhibition,"PRVABC59, Concentration 198.0 uM, Number of replicates 2.0, Standard deviation 0.8347422741682105 %",26.5%
NCc1ccc(NC(=O)[C@@H](NC(=O)OCc2ccccc2)c2ccc(OCc3ccccc3)cc2)cc1,inhibition,"PRVABC59, Concentration 49.5 uM, Number of replicates 2.0, Standard deviation 1.551749181482573 %",7.22%
same,inhibition,"PRVABC59, Concentration 99.01 uM, Number of replicates 2.0, Standard deviation 2.287213711046402 %",11.8%
same,inhibition,"PRVABC59, Concentration 198.0 uM, Number of replicates 2.0, Standard deviation 0.9961100816492645 %",23%
CCCCCC(=O)N[C@H](C(=O)NCc1cccc(CN)c1)c1ccc(OCc2ccccc2)cc1,inhibition,"PRVABC59, Concentration 49.5 uM, Number of replicates 2.0, Standard deviation 0.8118332703664171 %",-3.7%
same,inhibition,"PRVABC59, Concentration 99.01 uM, Number of replicates 2.0, Standard deviation 11.543494465765306 %",89.7%
same,inhibition,"PRVABC59, Concentration 198.0 uM, Number of replicates 2.0, Standard deviation 0.4445743989869767 %",99%
NCc1cccc(NC(=O)[C@@H](NC(=O)OCc2ccccc2)c2ccc(OCc3ccccc3)cc2)c1,inhibition,"PRVABC59, Concentration 49.5 uM, Number of replicates 2.0, Standard deviation 0.012122107981309298 %",99.6%
same,inhibition,"PRVABC59, Concentration 99.01 uM, Number of replicates 2.0, Standard deviation 0.01616281064174573 %",99.1%
same,inhibition,"PRVABC59, Concentration 198.0 uM, Number of replicates 2.0, Standard deviation 0.06465124256698292 %",97.8%
NC1(c2cccc(NC(=O)[C@@H](NC(=O)OCc3ccccc3)c3ccc(OCc4ccccc4)cc3)c2)CCC1,inhibition,"PRVABC59, Concentration 49.5 uM, Number of replicates 2.0, Standard deviation 2.468656231060589 %",14.2%
same,inhibition,"PRVABC59, Concentration 99.01 uM, Number of replicates 2.0, Standard deviation 1.4495575723595426 %",30.7%
same,inhibition,"PRVABC59, Concentration 198.0 uM, Number of replicates 2.0, Standard deviation 0.13484294125181392 %",82.7%
